Inconclusive results are not listed. Active and inactive are the calls of the source. Unless noted, the call rests on the fitted dose curve; in most records, active means well fitted curve in either direction with a large enough effect (not every such curve was filed as active); inconclusive means small, poorly fitted or top-dose-only effect, or another doubt; inactive means flat fitted curve, though single readings scatter.
What was measured:
[1] = target: Lysosomal acid glucosylceramidase (Homo sapiens) (UniProt P04062); assay: Glucocerebrosidase-p2 (AID 348; in the data active means potency below about 10 µM; further: potency means the concentration at half of the fitted maximal effect); conditions: purified GBA, blue fluorogenic substrate, 40 min
Procedure, shortened: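 Compounds titrated from 0.6 nM upwards against 0.2 nM enzyme in pH 5.9 citric acid/KH2PO4, taurocholate, tween-20; blue fluorogenic substrate 80 uM, 40 min room temperature, stopped and read Ex 365/Em 440 for AC50.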

[2] = AP1 Signaling Pathway (AID 357); conditions: ME-180 AP-1-bla reporter, EGF-induced, beta-lactamase ratio, 5 h; at 7.69 µM (top of the series) unless noted;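 further: ME-180 reporter cells stimulated with EGF at its EC50 level; on the % scale 0 is the no-effect control and ±100 the full control effect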
Procedure, shortened: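 Beta-lactamase reporter under AP-1 response element, ME-180 background. Stimulus: EC50 EGF. Compound exposure 5 h, 37 °C. Detection: CCF4, 2.5 h RT, 460/530 nm. Values: AC50 from titration.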

[3] = NFAT Signaling Pathway (AID 444); conditions: Jurkat NFAT-bla M1, carbachol, beta-lactamase ratio, 5 h; at 7.69 µM (top of the series) unless noted;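 further: carbachol stimulus at about its EC50 of 1 µM final; on the % scale 0 is the no-effect control and ±100 the full control effect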
Procedure, shortened: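 Jurkat cells carrying an NFAT-driven β-lactamase reporter and co-transfected muscarinic M1 receptor were treated with compound plus carbachol (1 uM final, an EC50 level) for 5 h at 37 °C. CCF4 loading followed for 1 h at RT; 460/530 nm ratio gave %activity.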

[4] = Stat Signaling Pathway (AID 446); conditions: ME-180 SIE beta-lactamase reporter, IL-6 stimulated, 5 h; at 7.69 µM (top of the series) unless noted;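 further: ME-180 cervical cancer cells given 40 pM IL-6 alongside compound; SIE-controlled beta-lactamase reporter measured as 460/530 nm FRET emission ratio; on the % scale 0 is the no-effect control and ±100 the full control effect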
Procedure, shortened: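 Screening format detects activators and inhibitors alike: ME-180 SIE-bla cells stimulated at 40 pM IL-6 for 5 hrs with compound, then dual-emission beta-lactamase read at 405 nm excitation.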

[5] = target: Glucocorticoid receptor (Homo sapiens) (UniProt P04150); assay: GR-EFC Redistribution (AID 451; calls by dose curve; further: potency means the concentration at half of the fitted maximal effect); conditions: CHO-K1 GR-EFC translocation, beta-gal luminescence, 2 h
Procedure, shortened: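 CHO-K1 cells stably expressing nuclear-localized β-gal enzyme acceptor and GR fused C-terminally to the enzyme donor fragment; ligand-driven nuclear translocation restores β-gal by complementation. Compounds titrated up to 46 uM final, 2 h at 37 °C; luminescence read.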

[6] = target: Mitogen-activated protein kinase 10 (Mus musculus) (UniProt Q61831); assay: JNK3 AlphaScreen Assay (AID 530); conditions: JNK3 lysate, c-Jun phosphorylation; series mostly up to 57.1 µM;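 further: kinase came from lysate of stimulated human HepG2 cells; signal reports phosphorylation of biotinylated GST-cJun 1-79 at Ser73 with 10 µM ATP; on the % scale 0 is the no-effect control and ±100 the full control effect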
Procedure, shortened: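 Inhibitors reduce antibody binding to phosphorylated biotin-cJun, lowering AlphaScreen luminescence. Lysates from HepG2 cells pre-activated by IL-1beta plus TNF-alpha supplied JNK3; compounds were titrated.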

[7] = target: 3',5'-cyclic-AMP phosphodiesterase 4B (Homo sapiens) (UniProt Q07343); assay: qHTS Assay for Inhibitors of PDE-IV (AID 607; active means well fitted activation curve with a large enough effect in the main read-out, with a control signal flat, not every such curve was filed as active; further: % of control where 0% means no effect); conditions: HEK293 ACTOne CNG channel cells, membrane potential fluorescence; series mostly up to 22.9 µM
Procedure, shortened: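 The readout is membrane depolarisation from a cAMP-sensing CNG channel, detected with a potential dye at ex 535/em 590. Cells were HEK293-derived (endogenous PDE-IV) at 1000 cells/well, titrated up to 22.9 uM final.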

[8] = target: Cytochrome P450 3A4 (Homo sapiens) (UniProt P08684); assay: qHTS Assay for Activators of Cytochrome P450 3A4 (AID 885; active means well fitted curve in the direction sought with a large enough effect; an effect the other way counts as inactive or inconclusive; further: nearly all actives have a fitted effect of over 65% in size; further: potency means the concentration at half of the fitted maximal effect); conditions: recombinant CYP3A4, Luciferin-PPXE luminescence, 60 min; series mostly up to 57.1 µM
Procedure, shortened: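 Steps: enzyme/substrate mix dispensed; compound added, 10 min RT; NADPH regeneration solution added, 60 min RT; luciferin detection buffer stops reaction; 20 min later luminescence measured.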

[9] = target: Cytochrome P450 2D6 (Homo sapiens) (UniProt P10635); assay: qHTS Assay for Inhibitors and Substrates of Cytochrome P450 2D6 (AID 891; active means well fitted curve in the direction sought with a large enough effect; an effect the other way counts as inactive or inconclusive; further: potency means the concentration at half of the fitted maximal effect; nearly all actives have a fitted effect of over 60% in size); conditions: recombinant CYP2D6, luciferin-ME EGE luminescence; series mostly up to 57.1 µM
Procedure, shortened: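 Human CYP2D6 (5 nM) with 30 uM Luciferin-ME EGE (at Km) in 100 mM KPO4, compound preincubated 10 min, then NADPH regeneration system for 60 min at room temperature. Luciferin read by luminescence; normalized to 1.43 uM quinidine.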

[10] = qHTS Assay for Lipid Storage Modulators (AID 1519; calls by dose curve); conditions: Drosophila S3 cells, BODIPY lipid droplet/cell ratio, laser cytometry, cells loaded with oleic acid; for activity change, negative = inhibition: at 57.5 µM (top of the series)
Procedure, shortened: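 Cells seeded at 5,000 per well were treated with compounds over a concentration series and loaded with oleic acid (400 uM, as added). Lipid droplet fluorescence (488 nm excitation, 500-530 nm channel) was read by laser-scanning cytometry and normalized to 20 uM Triacsin C.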

[11] = Primary qHTS for small molecule stabilizers of the endoplasmic reticulum resident proteome: Secreted ER Calcium Modulated Protein (SERCaMP) assay (AID 1508630; active means well fitted curve in the direction sought with a large enough effect; an effect the other way counts as inactive or inconclusive; further: on the % scale 0 is the no-effect control and ±100 the full control effect); conditions: SH-SY5Y GLuc-SERCaMP (Gaussia luciferase released on ER calcium loss) secretion, thapsigargin, luminescence; series mostly up to 38.4 µM
Procedure, shortened: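 GLuc-SERCaMP-expressing SH-SY5Y cells, pretreated 16 h with compound, are challenged with thapsigargin to empty ER calcium stores; after 4 h, coelenterazine is added directly to the medium and luminescence is imaged.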

[12] = qHTS Assay for Identification of Small Molecule Agonists for Hypoxia Response Element Signaling Pathway (AID 914; active means well fitted activation curve with a large enough effect in the signal ratio, with a control signal flat, not every such curve was filed as active; the % refers to the signal ratio; further: potency means the concentration at half of the fitted maximal effect; on activation: % of control where 0% means no effect); conditions: ME-180 (cervical carcinoma) HRE-bla reporter, beta-lactamase ratio, CoCl2, 17 h; activation: stronger effect = higher value
Procedure, shortened: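 Positive modulation of EC50 CoCl2-induced hypoxia response element signaling is measured in ME-180 cells with a beta-lactamase reporter. Compounds are titrated, incubation runs 17 hours, and %Activity derives from the blue/green ratio.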

[13] = target: Glucocorticoid receptor (Homo sapiens) (UniProt P04150); assay: GR-GFP Redistribution (AID 450;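 active means compounds whose dose series gives a full or clear partial fitted curve of increased nuclear translocation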; further: potency means the concentration at half of the fitted maximal effect); conditions: U2OS GR-GFP nuclear translocation, laser cytometry, 2 h
[14] = target: Cytochrome P450 2C9 (Homo sapiens) (UniProt P11712); assay: qHTS Assay for Inhibitors and Substrates of Cytochrome P450 2C9 (AID 883; active means well fitted curve in the direction sought with a large enough effect; an effect the other way counts as inactive or inconclusive; further: on the % scale 0 is the no-effect control and ±100 the full control effect; nearly all actives have a fitted effect of over 60% in size); conditions: recombinant CYP2C9, luciferin-H luminescence, 60 min; series mostly up to 57.1 µM
Procedure, shortened: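 CYP2C9 deoxyluciferin hydroxylation, 37C, 60 min with NADPH regeneration; 10nM enzyme, 100uM Luciferin-H (KM). Glo detection reagent stopped reaction; luminescence normalized to sulphaphenazole (57uM) full inhibition.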

[15] = measured here: cell count channel max response
[16] = measured here: lipid channel max response

3',5'-cyclic-AMP phosphodiesterase 4B (Homo sapiens), sequence (Q07343 whole entry, looked up): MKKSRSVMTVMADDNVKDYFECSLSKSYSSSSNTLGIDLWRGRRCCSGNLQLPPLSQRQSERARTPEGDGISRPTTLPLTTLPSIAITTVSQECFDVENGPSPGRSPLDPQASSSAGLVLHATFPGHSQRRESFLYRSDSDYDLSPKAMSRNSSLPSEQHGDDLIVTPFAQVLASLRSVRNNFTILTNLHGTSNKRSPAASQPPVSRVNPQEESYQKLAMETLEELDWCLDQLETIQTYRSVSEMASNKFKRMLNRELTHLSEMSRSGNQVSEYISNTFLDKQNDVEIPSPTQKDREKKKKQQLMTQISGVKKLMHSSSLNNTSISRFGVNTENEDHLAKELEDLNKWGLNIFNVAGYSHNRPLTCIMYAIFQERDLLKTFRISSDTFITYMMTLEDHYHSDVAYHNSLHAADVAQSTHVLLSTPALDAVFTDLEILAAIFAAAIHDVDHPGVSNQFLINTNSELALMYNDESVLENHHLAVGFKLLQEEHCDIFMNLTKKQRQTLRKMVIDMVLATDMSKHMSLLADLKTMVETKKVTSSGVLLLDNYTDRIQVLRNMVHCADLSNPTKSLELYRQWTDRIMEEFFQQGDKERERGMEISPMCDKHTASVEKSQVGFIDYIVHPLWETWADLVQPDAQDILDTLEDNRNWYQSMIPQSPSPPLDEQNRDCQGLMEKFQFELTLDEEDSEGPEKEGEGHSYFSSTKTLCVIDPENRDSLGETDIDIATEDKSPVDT
Lysosomal acid glucosylceramidase (Homo sapiens), sequence (P04062 whole entry, looked up): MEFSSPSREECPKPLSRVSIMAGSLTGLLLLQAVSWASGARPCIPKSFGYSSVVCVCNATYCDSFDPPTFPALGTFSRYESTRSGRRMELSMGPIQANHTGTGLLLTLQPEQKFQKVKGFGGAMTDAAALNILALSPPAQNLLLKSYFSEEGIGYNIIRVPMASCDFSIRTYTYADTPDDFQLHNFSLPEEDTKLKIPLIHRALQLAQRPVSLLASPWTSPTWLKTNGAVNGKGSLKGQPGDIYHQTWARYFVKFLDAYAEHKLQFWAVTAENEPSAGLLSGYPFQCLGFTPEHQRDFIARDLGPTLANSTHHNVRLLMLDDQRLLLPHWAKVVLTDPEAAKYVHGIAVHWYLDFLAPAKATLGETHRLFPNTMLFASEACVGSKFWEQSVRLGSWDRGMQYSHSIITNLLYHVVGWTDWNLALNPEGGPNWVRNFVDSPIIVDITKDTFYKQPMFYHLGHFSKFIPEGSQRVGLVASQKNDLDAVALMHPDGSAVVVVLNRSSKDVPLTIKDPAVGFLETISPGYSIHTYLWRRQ
Glucocorticoid receptor (Homo sapiens), sequence (P04150 whole entry, looked up, the tested form may be a part): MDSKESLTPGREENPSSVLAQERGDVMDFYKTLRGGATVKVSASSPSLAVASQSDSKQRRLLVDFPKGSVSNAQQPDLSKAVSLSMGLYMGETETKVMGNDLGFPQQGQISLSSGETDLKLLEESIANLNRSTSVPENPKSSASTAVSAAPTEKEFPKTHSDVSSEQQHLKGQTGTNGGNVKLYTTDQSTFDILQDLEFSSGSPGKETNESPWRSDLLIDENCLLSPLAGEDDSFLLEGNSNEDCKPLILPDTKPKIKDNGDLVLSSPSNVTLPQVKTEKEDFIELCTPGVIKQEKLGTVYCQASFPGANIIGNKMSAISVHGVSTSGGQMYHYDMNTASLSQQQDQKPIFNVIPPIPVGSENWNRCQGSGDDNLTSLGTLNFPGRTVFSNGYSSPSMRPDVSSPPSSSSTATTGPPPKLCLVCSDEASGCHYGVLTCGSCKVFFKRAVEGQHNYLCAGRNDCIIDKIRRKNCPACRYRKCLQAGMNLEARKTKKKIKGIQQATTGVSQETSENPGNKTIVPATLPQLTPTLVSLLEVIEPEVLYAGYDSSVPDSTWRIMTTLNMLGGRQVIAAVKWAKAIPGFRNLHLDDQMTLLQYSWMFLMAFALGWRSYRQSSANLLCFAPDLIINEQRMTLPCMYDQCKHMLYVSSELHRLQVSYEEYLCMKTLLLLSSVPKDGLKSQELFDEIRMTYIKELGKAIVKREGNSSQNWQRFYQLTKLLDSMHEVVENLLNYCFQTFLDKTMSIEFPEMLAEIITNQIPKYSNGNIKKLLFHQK
Cytochrome P450 3A4 (Homo sapiens), sequence (P08684 whole entry, looked up): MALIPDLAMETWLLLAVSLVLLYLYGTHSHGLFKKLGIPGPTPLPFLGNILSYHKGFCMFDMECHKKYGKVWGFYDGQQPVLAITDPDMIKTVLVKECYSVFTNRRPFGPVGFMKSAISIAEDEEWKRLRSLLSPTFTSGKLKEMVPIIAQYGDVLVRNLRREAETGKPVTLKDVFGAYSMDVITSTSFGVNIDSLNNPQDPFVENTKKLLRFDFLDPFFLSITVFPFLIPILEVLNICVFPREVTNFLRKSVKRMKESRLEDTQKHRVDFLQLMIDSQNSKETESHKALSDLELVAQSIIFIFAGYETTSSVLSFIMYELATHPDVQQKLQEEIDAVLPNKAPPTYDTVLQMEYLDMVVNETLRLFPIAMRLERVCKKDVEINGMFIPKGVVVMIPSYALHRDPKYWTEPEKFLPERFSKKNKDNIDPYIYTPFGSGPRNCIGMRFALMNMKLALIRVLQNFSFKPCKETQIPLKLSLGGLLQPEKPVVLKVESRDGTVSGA
Cytochrome P450 2C9 (Homo sapiens), sequence (P11712 whole entry, looked up): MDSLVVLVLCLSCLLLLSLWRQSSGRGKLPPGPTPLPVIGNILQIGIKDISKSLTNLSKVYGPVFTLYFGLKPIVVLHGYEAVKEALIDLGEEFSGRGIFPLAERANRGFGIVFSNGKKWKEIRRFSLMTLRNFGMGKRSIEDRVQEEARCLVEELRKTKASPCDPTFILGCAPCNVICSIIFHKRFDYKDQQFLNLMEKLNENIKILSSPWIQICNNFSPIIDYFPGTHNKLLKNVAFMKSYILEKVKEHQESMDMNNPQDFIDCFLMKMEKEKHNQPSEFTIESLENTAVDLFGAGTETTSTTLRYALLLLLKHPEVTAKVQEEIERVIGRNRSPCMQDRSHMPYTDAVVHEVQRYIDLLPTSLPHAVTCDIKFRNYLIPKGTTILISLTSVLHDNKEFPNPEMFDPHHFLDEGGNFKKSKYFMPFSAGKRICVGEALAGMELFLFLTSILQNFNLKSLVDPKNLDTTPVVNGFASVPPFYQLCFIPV
Cytochrome P450 2D6 (Homo sapiens), sequence (P10635 whole entry, looked up): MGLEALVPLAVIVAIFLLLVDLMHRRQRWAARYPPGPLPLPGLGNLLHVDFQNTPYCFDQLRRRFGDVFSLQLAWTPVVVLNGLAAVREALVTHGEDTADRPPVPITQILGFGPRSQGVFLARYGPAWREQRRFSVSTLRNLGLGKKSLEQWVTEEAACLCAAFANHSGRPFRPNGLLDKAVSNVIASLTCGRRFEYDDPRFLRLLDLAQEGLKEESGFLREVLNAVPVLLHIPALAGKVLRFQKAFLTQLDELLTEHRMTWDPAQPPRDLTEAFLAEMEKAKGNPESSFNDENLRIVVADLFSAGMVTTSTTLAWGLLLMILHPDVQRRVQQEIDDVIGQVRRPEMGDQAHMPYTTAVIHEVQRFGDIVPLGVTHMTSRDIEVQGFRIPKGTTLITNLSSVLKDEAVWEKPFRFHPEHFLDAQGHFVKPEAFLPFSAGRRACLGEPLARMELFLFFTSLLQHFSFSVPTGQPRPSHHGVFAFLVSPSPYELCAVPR

Cn1cccc1C(=O)N1CCC2(CC1)CN(C(c1ccccc1)c1ccccc1)C2
inactive: Potency [1] > 11.4 µM | activity change, negative = inhibition [2] 14.4% | activity change, negative = inhibition [3] -18.7% | activity, negative = inhibition [4] -4.09% | Potency [5] > 46 µM | Potency [6] | Potency [7] | activity change, negative = inhibition [10] -5.27% | outcome [11]
active: Potency [8] 15.8 µM | Potency [9] 3.16 µM
-6.77%: max response [10, 15]
-9.88%: max response [10, 16]

O=C(Nc1ccccc1)N1CC[C@@]2(CCCN(C(=O)c3cccc(F)c3)C2)C1
19.2%: max response [10, 15]
inactive: Potency [1] > 11.4 µM | activity change, negative = inhibition [2] -10.5% | activity change, negative = inhibition [3] -6.63% | activity, negative = inhibition [4] 4.89% | Potency [5] > 46 µM | Potency [6] | Potency [7] | Potency [8] | activity change, negative = inhibition [10] 5.88% | outcome [11]
27.2%: max response [10, 16]

O=S(=O)(c1ccccc1)N1CCC2(CCN(c3ccc(-c4ccccc4)cc3)CC2)CC1
22.9%: max response [10, 16]
inactive: Potency [1] > 11.4 µM | activity change, negative = inhibition [2] 1.76% | activity change, negative = inhibition [3] 11.9% | activity, negative = inhibition [4] -10.3% | Potency [5] > 46 µM | Potency [6] | Potency [7] | Potency [8] | activity change, negative = inhibition [10] 5.32% | outcome [11]
18.6%: max response [10, 15]

O=S(=O)(c1ccccc1)N1CCC2(CC1)CN(c1ccccc1)C2
inactive: Potency [1] > 11.4 µM | activity change, negative = inhibition [2] 3.38% | activity change, negative = inhibition [3] 8.23% | activity, negative = inhibition [4] -6.85% | Potency [5] > 46 µM | Potency [6] | Potency [7] | activity change, negative = inhibition [10] 4.76% | outcome [11]
12.5%: max response [10, 15]
18.4%: max response [10, 16]

COCC(=O)N1CCC2(CCN(Cc3nccs3)CC2)CC1
9.94%: max response [10, 15]
16.3%: max response [10, 16]
inactive: Potency [1] > 11.4 µM | activity change, negative = inhibition [2] 0.0953% | activity change, negative = inhibition [3] -2.93% | activity, negative = inhibition [4] 10% | Potency [5] > 46 µM | Potency [6] | Potency [7] | activation [12] 14.8% | activity change, negative = inhibition [10] 2.2% | outcome [11]

COCC(=O)N1CCC2(CCCN(c3ccccc3)C2)CC1
6.05%: max response [10, 16]
4.96%: max response [10, 15]
inactive: Potency [1] > 11.4 µM | activity change, negative = inhibition [2] 4.54% | activity change, negative = inhibition [3] -7.94% | activity, negative = inhibition [4] -0.962% | Potency [5] > 46 µM | Potency [6] | Potency [7] | Potency [8] | activity change, negative = inhibition [10] 0.354% | outcome [11]

Cn1cccc1C(=O)N1CCC[C@@]2(CCN(C(=O)Nc3cccc(C#N)c3)C2)C1
inactive: Potency [1] > 11.4 µM | activity change, negative = inhibition [2] -6.67% | activity change, negative = inhibition [3] 10.5% | activity, negative = inhibition [4] -3.81% | Potency [5] > 46 µM | Potency [6] | Potency [7] | Potency [8] | activity change, negative = inhibition [10] 5.85% | outcome [11]
14.3%: max response [10, 15]
24.9%: max response [10, 16]

COc1ccc(Oc2ncc3nc(-c4cn(C)c5ccccc45)c(=O)n(CCC#N)c3n2)cc1
26.1%: max response [10, 16]
active: Potency [12] 3.16 µM
27.8%: max response [10, 15]
inactive: Potency [1] > 11.4 µM | activity change, negative = inhibition [2] -1.79% | activity change, negative = inhibition [3] -2.24% | Potency [13] > 9.22 µM | Potency [5] > 46 µM | Potency [6] | Potency [7] | Potency [14] | activity change, negative = inhibition [10] -4.32% | outcome [11]

CC(C)CN1CC[C@@]2(CCCN(C(=O)c3ccco3)C2)C1
8.53%: max response [10, 16]
inactive: Potency [1] > 11.4 µM | activity change, negative = inhibition [2] -7.86% | activity change, negative = inhibition [3] 7.22% | activity, negative = inhibition [4] -2.85% | Potency [5] > 46 µM | Potency [6] | Potency [7] | Potency [8] | activity change, negative = inhibition [10] 3.8% | outcome [11]
3.5%: max response [10, 15]

COc1ccc(NC(=O)N2CC[C@@]3(CCCN(S(C)(=O)=O)C3)C2)cc1
15.1%: max response [10, 16]
inactive: Potency [1] > 11.4 µM | activity change, negative = inhibition [2] -12.7% | activity change, negative = inhibition [3] 4.27% | activity, negative = inhibition [4] -1.03% | Potency [5] > 46 µM | Potency [6] | Potency [7] | Potency [8] | activity change, negative = inhibition [10] 4.71% | outcome [11]
8.24%: max response [10, 15]

N#Cc1ccc(CN2CC[C@@]3(CCCN(C(=O)c4cnccn4)C3)C2)cc1
12.2%: max response [10, 15]
18.2%: max response [10, 16]
inactive: Potency [1] > 11.4 µM | activity change, negative = inhibition [2] -8.73% | activity change, negative = inhibition [3] 1.72% | activity, negative = inhibition [4] 4.34% | Potency [5] > 46 µM | Potency [6] | Potency [7] | activity change, negative = inhibition [10] 2.06% | outcome [11]

O=S(=O)(c1ccccc1)N1CCC2(CCN(c3cccc(-c4ccccc4)c3)CC2)CC1
inactive: Potency [1] > 11.4 µM | activity change, negative = inhibition [2] -5.65% | activity change, negative = inhibition [3] -3.11% | activity, negative = inhibition [4] -8.83% | Potency [5] > 46 µM | Potency [6] | Potency [7] | activity change, negative = inhibition [10] 5.8% | outcome [11]
24.9%: max response [10, 16]
17.8%: max response [10, 15]

CC(=O)N1CCC[C@@]2(CCN(Cc3ccc(C#N)cc3)C2)C1
8.41%: max response [10, 16]
7.32%: max response [10, 15]
inactive: Potency [1] > 11.4 µM | activity change, negative = inhibition [2] -11.7% | activity change, negative = inhibition [3] 2.49% | Potency [5] > 46 µM | Potency [6] | Potency [7] | activity change, negative = inhibition [10] 2.62% | outcome [11]

COc1ccc(C(=O)N2CCC3(CC2)CN(c2ccc(-c4ccccc4)cc2)C3)cc1
inactive: Potency [1] > 11.4 µM | activity change, negative = inhibition [2] -5.62% | activity change, negative = inhibition [3] -9.07% | Potency [5] > 46 µM | Potency [6] | Potency [7] | activity change, negative = inhibition [10] -3.67% | outcome [11]
9.2%: max response [10, 15]
7.61%: max response [10, 16]

From PubChem BioAssay (NCATS)
